Measurements from the OligoGym collection.

The sequences below were run against GOLGA1 (assay: pooled miR-30 sensor sort-seq; sequence = guide strand). Settings: shRNA.
Further: reference of the scale not given here.

Sequence	sensor-assay potency score (higher = more potent)
TATAGTAGTGAAGAACTTCAGC	-0.313
TTTACTTAGTTCCTGCTGCTGG	0.484
TTTATCTTCTGCAAGTTTCGGA	0.43

What follows are sequences tested against GORASP1 in the same assay as above. Settings: shRNA.

Sequence	sensor-assay potency score (higher = more potent)
TTATCCTCCAACTTATGGGGGA	-0.359
TAACTCGCTGCACTGGAGGTGG	-0.397
TGACTTGGAGTTATACACCATC	-1.14
TTCAGTAGTGCCTTCAGGGTGT	0.45
AATATTAGCATTGATACCCATT	-1.46
TTATACACCATCAGCTTCAAGG	-1
TACACCATCAGCTTCAAGGGCT	0.394
TTCCACATCCAGCACATGCCAC	-1.05
TCCATGTAGTCACTCTGCCTGG	-1.3
TGAAGATGGTTCCACATCCAGC	-1.37

These sequences were tested against GP1BA in the same assay as above. Settings: shRNA.

Sequence	sensor-assay potency score (higher = more potent)
TAGAGGATCTCACAGTTGCATA	-1.69
TTGGGGTCCATCTAGGTGGGAA	-0.196
TTTGGCTGTCTAGAGAAGCAGT	-0.816
TTCAGCATTGTCCTGCAGCCAG	-0.558
TATACAGCGAGTTCTCTTGGAG	-0.385
ATTTTCAGCATTGTCCTGCAGC	-0.496
TTTCAGGTAGAGCTCTTGGAGT	-0.846
TAGTGGATTCTTGTGTTGGATG	-1.15
TTTGGTATTGTATACAGCGAGT	-0.992
AACTTGACCACAGTCCTTGTGG	0.0455
TAGACGGGAAACTTGTCTGAAT	-0.507
TTGACCACAGTCCTTGTGGCAC	-0.461

The sequences below were run against GP6 in the same assay as above. Settings: shRNA.

Sequence	sensor-assay potency score (higher = more potent)
TTGCACAGGCTGATCTTGTTTT	-0.638
TTGTTTTCTAATGTGAAGGGAA	-0.126
TTCGTTTGTGAATGAGACGGTC	0.0865
TTTTACACTAAGGAAAATGAAT	-1.19
TTTGTTGGTAGAGATGAGGTTT	-0.205
TATTTTTTGAGACAAAGTCAGG	-1.21
TAGCATCGGTAGGTTCCGCTGT	-0.0169
TTTTGAGACAAAGTCAGGCTTC	0.424
TAGCCCTGTACCATCTCTCGGG	-0.328
ATTATTAGGATCACAGCCCCGA	-0.0711

Each sequence was assayed against GPAA1 in the same assay as above. Settings: shRNA.

Sequence	sensor-assay potency score (higher = more potent)
TAGCGCTGCCAGGAAGAGCTGC	-1.02
TAGCTCAGCACGCACAACGGCG	-1.38
AAAACCAGCGCCAAGAACCAGG	-1.17
TTCCGGGAGAAACTCTGCGTGT	-1.01
TTCAGTGCCATCCAGCCCCTGT	-0.292
